This is part of a sample that, as a whole, favours compounds with a hit. Of some 83,000 tested, about 20% had one in any assay.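 48-hour exposure, single concentration, 96-well plates; percent growth endpoint where 0 means no net growth. Active: below 10.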 A number with no mark means an inactive call. Active and inactive are the calls of the source.
Columns and labels:
Experiment in all cases: NCI-60 one-dose screen, 48 h (100 = growth as untreated, 0 = no growth, -100 = all killed)
Conditions in all cases: 10 µM unless noted
T-47D breast = system: T-47D breast
BT-549 breast = system: BT-549 breast
MDA-MB-435 melanoma = system: MDA-MB-435 melanoma
SW-620 colon = system: SW-620 colon
MCF7 breast = system: MCF7 breast
HCT-116 colon = system: HCT-116 colon
HCC-2998 colon = system: HCC-2998 colon
KM12 colon = system: KM12 colon

`C=C(C)[C@@H]1CC[C@]2(C=NCCCNCCCCNCCCN)CC[C@]3(C)[C@H](CC[C@@H]4[C@@]5(C)CCCNC(C)(C)[C@@H]5CC[C@]43C)[C@@H]12` gave a growth (T-47D breast) of 90.8%, a growth (BT-549 breast) of 98.2% and a growth (MDA-MB-435 melanoma) of 94.8%. It also gave a growth (SW-620 colon) of 88.4%, a growth (MCF7 breast) of 89.4% and a growth (HCT-116 colon) of 77.7%. For the same molecule, the growth (HCC-2998 colon) was 100% and the growth (KM12 colon) was 98.2%.
`Fc1ccc(Nc2ccc3c(OCCCN4CCOCC4)cccc3n2)cc1F` showed a growth (T-47D breast) of 78%, a growth (BT-549 breast) of 86.1% and a growth (MDA-MB-435 melanoma) of 78.7%. The growth (SW-620 colon) was 47.6%, the growth (MCF7 breast) was 61.3% and the growth (HCT-116 colon) was 78.5%. For the same molecule, the growth (HCC-2998 colon) was 66.3% and the growth (KM12 colon) was 16.1%.
`Cc1ccc(-c2ccc(/C=C(\C#N)c3nc(-c4ccco4)cs3)o2)cc1` was tested, and the growth (T-47D breast) was -22.8% (active), the growth (BT-549 breast) was 103% and the growth (MDA-MB-435 melanoma) was 98.6%. For the same molecule, the growth (SW-620 colon) was 99.8%, the growth (MCF7 breast) was 14.5% and the growth (HCT-116 colon) was 98%. The growth (HCC-2998 colon) was 54.8% and the growth (KM12 colon) was 61.2%.
With `CC(=O)n1c(/C(C#N)=C/c2ccc(N(C)C)cc2)cc2ccccc21` the growth (T-47D breast) was 35.8%, the growth (BT-549 breast) was 17.7% and the growth (MDA-MB-435 melanoma) was 2.22% (active). It also gave a growth (SW-620 colon) of 24.6%, a growth (MCF7 breast) of 20.1% and a growth (HCT-116 colon) of 27.7%. For the same molecule, the growth (HCC-2998 colon) was 50.5% and the growth (KM12 colon) was 31.6%.
`COc1cc(/C=C/c2cc(/C=C/c3ccc(O)c(OC)c3)n(-c3ccccc3)c(=O)n2)ccc1O` showed a growth (T-47D breast) of 71.4%, a growth (BT-549 breast) of 56.9% and a growth (MDA-MB-435 melanoma) of 73.1%. It also gave a growth (SW-620 colon) of 78.4%, a growth (MCF7 breast) of 40.8% and a growth (HCT-116 colon) of 55.6%. It also gave a growth (HCC-2998 colon) of 104% and a growth (KM12 colon) of 63.2%.
For `COc1cc(/C=N/NC(=S)NNC(=S)NC2CCCCC2)cc(OC)c1OC`, the growth (T-47D breast) was 69.9%, the growth (BT-549 breast) was 105% and the growth (MDA-MB-435 melanoma) was 98.8%. For the same molecule, the growth (SW-620 colon) was 104%, the growth (MCF7 breast) was 92.4% and the growth (HCT-116 colon) was 104%. For the same molecule, the growth (HCC-2998 colon) was 112% and the growth (KM12 colon) was 95.1%.
With `COc1ccc(-c2cc(/C=C/C(=O)c3ccc(OC)c(OC)c3)[nH]n2)cc1` the growth (T-47D breast) was 22.2%, the growth (BT-549 breast) was -34.2% (active) and the growth (MDA-MB-435 melanoma) was 21.3%. The growth (SW-620 colon) was -70.5% (active), the growth (MCF7 breast) was 6.07% (active) and the growth (HCT-116 colon) was -40.7% (active). The growth (HCC-2998 colon) was 92.7% and the growth (KM12 colon) was -79.9% (active).
With `O=c1c2sc3ncc(Br)cc3c2ncn1-c1cccc(Cl)c1` the growth (T-47D breast) was 61.9%, the growth (BT-549 breast) was 78.9% and the growth (MDA-MB-435 melanoma) was 75.2%. The growth (SW-620 colon) was 58.8%, the growth (MCF7 breast) was 94.2% and the growth (HCT-116 colon) was 27.4%. It also gave a growth (HCC-2998 colon) of 104% and a growth (KM12 colon) of 72.2%.
With `O=C(Nc1ccc(/C=C2\SC(=O)N(Cc3ccc(OC(F)(F)F)cc3)C2=O)cc1)c1ccc(Cl)c([N+](=O)[O-])c1` the growth (T-47D breast) was 4.78% (active), the growth (BT-549 breast) was 75.3% and the growth (MDA-MB-435 melanoma) was 99.6%. For the same molecule, the growth (SW-620 colon) was 2.11% (active), the growth (MCF7 breast) was 1.61% (active) and the growth (HCT-116 colon) was 67.5%. It also gave a growth (HCC-2998 colon) of 96.7% and a growth (KM12 colon) of 53.1%.
`COc1ccc(C2=NN(c3nc(-c4ccc(OC)cc4)c(C#N)c(=O)n3C)C(=O)CC2)cc1` was tested, and the growth (T-47D breast) was 92.4%, the growth (BT-549 breast) was 107% and the growth (MDA-MB-435 melanoma) was 109%. It also gave a growth (SW-620 colon) of 108%, a growth (MCF7 breast) of 92% and a growth (HCT-116 colon) of 97.4%. It also gave a growth (HCC-2998 colon) of 91.8% and a growth (KM12 colon) of 107%.
With `C/C(=N\NC(=O)C(C)SC(C)C(=O)N/N=C(\C)c1cccnc1)c1cccnc1` (stereo not given) the growth (T-47D breast) was 104%, the growth (BT-549 breast) was 106% and the growth (MDA-MB-435 melanoma) was 106%. For the same molecule, the growth (SW-620 colon) was 96.9%, the growth (MCF7 breast) was 95.7% and the growth (HCT-116 colon) was 110%. For the same molecule, the growth (HCC-2998 colon) was 106% and the growth (KM12 colon) was 107%.
`Cn1c(=O)c2c(nc(Br)n2CC(=O)Nc2ccc(F)cc2)n(C)c1=O` showed a growth (T-47D breast) of 87.2%, a growth (BT-549 breast) of 101% and a growth (MDA-MB-435 melanoma) of 112%. The growth (SW-620 colon) was 105%, the growth (MCF7 breast) was 99.2% and the growth (HCT-116 colon) was 84.5%. It also gave a growth (HCC-2998 colon) of 114% and a growth (KM12 colon) of 101%.
With `COc1cc(-c2cc(-c3nc4ccccc4[nH]3)[nH]n2)cc(OC)c1OC` the growth (T-47D breast) was 6.65% (active), the growth (BT-549 breast) was 36.4% and the growth (MDA-MB-435 melanoma) was 19.2%. The growth (SW-620 colon) was 59.4%, the growth (MCF7 breast) was 44.2% and the growth (HCT-116 colon) was 38.7%. The growth (HCC-2998 colon) was 71.4% and the growth (KM12 colon) was 27%.
Work on `COc1ccc(-c2c(-c3nc4ccc(N5CCOCC5)cc4[nH]3)[nH]c(C)c2C(C)=O)cc1` yielded a growth (T-47D breast) of 27.3%, a growth (BT-549 breast) of 64.9% and a growth (MDA-MB-435 melanoma) of 29.7%. The growth (SW-620 colon) was 63.4%, the growth (MCF7 breast) was 10.8% and the growth (HCT-116 colon) was 34.8%. The growth (HCC-2998 colon) was 35% and the growth (KM12 colon) was 46.5%.
Work on `Cc1cc(Cl)c2c(N(C)C)cccc2n1` yielded a growth (T-47D breast) of 94.7%, a growth (BT-549 breast) of 98.3% and a growth (MDA-MB-435 melanoma) of 106%. For the same molecule, the growth (SW-620 colon) was 88.7%, the growth (MCF7 breast) was 79.3% and the growth (HCT-116 colon) was 92.3%. It also gave a growth (HCC-2998 colon) of 97.1% and a growth (KM12 colon) of 109%.
